Test results: PubChem BioAssay (NCATS)
Records with an inconclusive call do not appear. Active and inactive are the calls of the source. Calls follow the shape of the dose curve; as a rule, active = well fitted inhibition curve with a large enough effect; inconclusive = small, poorly fitted or top-dose-only effect; inactive = flat fitted curve, though single readings scatter.

Experiments:
[1] = Drug repurposing screens with cells derived from glioblastoma tumor samples (AID 1345199); conditions: GBM patient neurospheres viability, ATP luminescence, 48 h; also: nearly all actives have a fitted effect of over 40% in size
Procedure, shortened: (§1)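 Primary testing used CD133+ neurospheres from four GBM patients, seven concentrations, 48 h exposure and ATP-based viability; confirmation added three slower-growing patient lines.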

[2] = tested on: astro; assay: as above; conditions: viability, ATP luminescence, 48 h; series mostly up to 45.9 µM
Procedure, shortened: as §1

[3] = at 45.9 µM (top of the series), tumour line B
[4] = at 45.9 µM (top of the series), tumour line D
[5] = at 46 µM (top of the series), tumour line A
[6] = at 46.1 µM (top of the series), tumour line C
[7] = at 20 µM (top of the series), tumour line C
[8] = at 21.2 µM (top of the series), tumour line B
[9] = at 21.2 µM (top of the series), tumour line D
[10] = at 21.3 µM (top of the series), tumour line A
% is scaled to controls: 0 for no effect and ±100 for the full control effect.

H-RKDVY-OH
inactive: activity, negative = cell killing [1, 3] -2.29% | activity, negative = cell killing [1, 4] 4.86% | activity, negative = cell killing [1, 5] -6.05% | activity, negative = cell killing [1, 6] -18.9% | Potency [2]

NC[C@H]1O[C@H](O[C@H]2[C@H](O)[C@@H](O[C@H]3O[C@H](CO)[C@@H](O)[C@H](N)[C@H]3O)[C@H](N)C[C@@H]2N)[C@H](N)C[C@@H]1O
inactive: activity, negative = cell killing [1, 7] 1.26% | activity, negative = cell killing [1, 8] -9.72% | activity, negative = cell killing [1, 9] -3.61% | activity, negative = cell killing [1, 10] -18.4% | Potency [2]

NC(=S)NS(=O)(=O)c1ccc(N)cc1
inactive: activity, negative = cell killing [1, 3] -6.04% | activity, negative = cell killing [1, 4] 0.448% | activity, negative = cell killing [1, 5] -23.8% | activity, negative = cell killing [1, 6] -8.76% | Potency [2]

COc1ccc([C@@H]2CC(=O)c3c(O)cc(O[C@@H]4O[C@H](CO[C@@H]5O[C@@H](C)[C@H](O)[C@@H](O)[C@H]5O)[C@@H](O)[C@H](O)[C@H]4O)cc3O2)cc1O
inactive: activity, negative = cell killing [1, 7] -7.12% | activity, negative = cell killing [1, 8] -4.88% | activity, negative = cell killing [1, 9] -12.7% | activity, negative = cell killing [1, 10] -11.4% | Potency [2]

NC[C@H]1O[C@H](O[C@H]2[C@H](O)[C@@H](O[C@H]3O[C@H](CO)[C@@H](O)[C@H](N)[C@H]3O)[C@H](N)C[C@@H]2N)[C@H](O)[C@@H](O)[C@@H]1O
inactive: activity, negative = cell killing [1, 7] 3.71% | activity, negative = cell killing [1, 8] -14.2% | activity, negative = cell killing [1, 9] 0.603% | activity, negative = cell killing [1, 10] -23.6% | Potency [2]

OCC1(CO)COC(C(Cl)(Cl)Cl)OC1
inactive: activity, negative = cell killing [1, 3] -8.7% | activity, negative = cell killing [1, 4] -7.18% | activity, negative = cell killing [1, 5] -26.1% | activity, negative = cell killing [1, 6] -4.39% | Potency [2]

O=C(CO)[C@@H](O)[C@H](O)[C@@H](O)C(=O)O
inactive: activity, negative = cell killing [1, 3] -4.69% | activity, negative = cell killing [1, 4] -4.84% | activity, negative = cell killing [1, 5] -22.3% | activity, negative = cell killing [1, 6] -9.16% | Potency [2]
